The nature of test [1]: qHTS assay to identify aromatase inhibitors - cell viability counter screen (AID 743084).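 Also: cells stimulated with testosterone during compound exposure; nearly all actives have a fitted effect of over 55% in size.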 Also: potency is read from the fitted curve at half-maximal effect. In general terms: Quantitative high-throughput screening tests each substance at several concentrations.
Test [2] is described as follows: qHTS assay to identify small molecule that activate the aryl hydrocarbon receptor (AhR) signaling pathway - cell viability counter screen (AID 743086). Also: nearly all actives have a fitted effect of over 45% in size. Also: potency is read from the fitted curve at half-maximal effect. The method, boiled down: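 Cytotoxicity counter screen: CellTiter-Fluor signal (30 min, 37 C) in 4000 HepG2 cells/well carrying the DRE-luciferase reporter, following 24 h compound exposure at 37 C.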
Test [3] in a line: qHTS assay to identify small molecule antagonists of the peroxisome proliferator-activated receptor gamma (PPARg) signaling pathway - cell viability counter screen (AID 743194). Also: nearly all actives have a fitted effect of over 55% in size. Also: potency is read from the fitted curve at half-maximal effect. The method, boiled down: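 Viability was measured as CellTiter-Glo luminescence in GeneBLAzer PPARg UAS-bla HEK293H cells. These cells had been exposed 17 h at 37 C to compounds together with rosiglitazone at 50 nM final, with the beta-lactamase readout taken in the same wells.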

Test [4] in a line: qHTS assay for small molecule agonists of the antioxidant response element (ARE) signaling pathway (AID 743202; active = well fitted activation curve with a large enough effect in the signal ratio in the repeat runs, not every such curve was filed as active; the % refers to the signal ratio; also: potency is read from the fitted curve at half-maximal effect). Put shortly:
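After 16 hours of compound treatment at 37 C, HepG2 cells with a stably integrated ARE-driven beta-lactamase reporter were loaded 2 hours at room temperature with LiveBLAzer B/G FRET substrate and fluorescence intensity measured.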

Test [5] is described as follows: qHTS assay for small molecule agonists of the antioxidant response element (ARE) signaling pathway - cell viability counter screen (AID 743203; calls by dose curve; also: nearly all actives have a fitted effect of over 55% in size; also: potency is read from the fitted curve at half-maximal effect). Put shortly: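 Measured in the same wells as the beta-lactamase ARE reporter, this read-out is CellTiter-Glo luminescence from HepG2 ARE-bla cells given compounds for 16 hrs.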
Test [6] is described as follows: qHTS assay for small molecule activators of the heat shock response signaling pathway - cell viability counter screen (AID 743209). Also: nearly all actives have a fitted effect of over 50% in size. Put shortly: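 Same-well multiplex: after 2.5 h room-temperature incubation with LiveBLAzer B/G substrate and fluorescence reading, CellTiter-Glo reagent was added to HSE-bla HeLa cells that had received compound for 5 h at 37 C; luminescence read after 30 min.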

Test [7] is described as follows: qHTS assay to identify small molecule agonists of the peroxisome proliferator-activated receptor delta (PPARd) signaling pathway - cell viability counter screen (AID 743211). Also: nearly all actives have a fitted effect of over 55% in size. Also: potency is read from the fitted curve at half-maximal effect. The method, boiled down:
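Viability was measured as CellTiter-Glo luminescence (30 min, room temperature) in the same wells as the beta-lactamase readout. GeneBLAzer PPARd UAS-bla HEK293H cells received compound after 5 h plating and were incubated 17 h at 37 C.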

Test [8] can be described thus: qHTS assay to identify small molecule antagonists of the peroxisome proliferator-activated receptor delta (PPARd) signaling pathway - cell viability counter screen (AID 743213). Also: nearly all actives have a fitted effect of over 50% in size. Also: potency is read from the fitted curve at half-maximal effect. Put shortly: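 CellTiter-Glo was added to PPARd-bla HEK293H wells following 17 h compound treatment in the presence of 300 nM L165041. Luminescence was recorded after 30 min at room temperature.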

Test [9] can be described thus: qHTS assay to identify small molecule agonists of the farnesoid-X-receptor (FXR) signaling pathway - cell viability counter screen (AID 743218). Also: nearly all actives have a fitted effect of over 45% in size. Also: potency is read from the fitted curve at half-maximal effect. The method, boiled down:
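Readout: CellTiter-Glo luminescence, 30 min RT, multiplexed after the FXR-bla FRET reading. HEK 293T FXR-UAS-bla cells received compound 5 h post-plating and were incubated 16 h at 37 C.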

Test [10] is described as follows: qHTS assay to identify small molecule antagonists of the farnesoid-X-receptor (FXR) signaling pathway - cell viability counter screen (AID 743221; active = well fitted cell-killing curve with a large enough effect in the repeat runs, not every such curve was filed as active; also: nearly all actives have a fitted effect of over 50% in size; also: potency is read from the fitted curve at half-maximal effect). Put shortly: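 Cytotoxicity counter screen run in the FXR-bla reporter wells: HEK 293T cells exposed to compound with 50 uM (final) chenodeoxycholic acid for 16 h, 37 C, then viability measured by CellTiter-Glo luminescence after 30 min, room temperature.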

Test [11] deals with Aryl hydrocarbon receptor (Homo sapiens) (UniProt P35869). Nature of the test: qHTS assay to identify small molecule that activate the aryl hydrocarbon receptor (AhR) signaling pathway (AID 743085). Also: nearly all actives have a fitted effect of over 15% in size. Also: potency is read from the fitted curve at half-maximal effect.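 As to activation: HG2L7.5c1 human HepG2 liver cells with stably integrated DRE-driven firefly reporter; series mostly up to about 70 µM.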 The method, boiled down: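 Luminescence (ONE-Glo) from a dioxin-responsive-element luciferase reporter in HG2L7.5c1 HepG2 cells after 24 hr compound exposure at 37C; viability measured by CellTiter-Fluor fluorescence beforehand.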
Aryl hydrocarbon receptor (Homo sapiens), sequence (P35869 whole entry, looked up): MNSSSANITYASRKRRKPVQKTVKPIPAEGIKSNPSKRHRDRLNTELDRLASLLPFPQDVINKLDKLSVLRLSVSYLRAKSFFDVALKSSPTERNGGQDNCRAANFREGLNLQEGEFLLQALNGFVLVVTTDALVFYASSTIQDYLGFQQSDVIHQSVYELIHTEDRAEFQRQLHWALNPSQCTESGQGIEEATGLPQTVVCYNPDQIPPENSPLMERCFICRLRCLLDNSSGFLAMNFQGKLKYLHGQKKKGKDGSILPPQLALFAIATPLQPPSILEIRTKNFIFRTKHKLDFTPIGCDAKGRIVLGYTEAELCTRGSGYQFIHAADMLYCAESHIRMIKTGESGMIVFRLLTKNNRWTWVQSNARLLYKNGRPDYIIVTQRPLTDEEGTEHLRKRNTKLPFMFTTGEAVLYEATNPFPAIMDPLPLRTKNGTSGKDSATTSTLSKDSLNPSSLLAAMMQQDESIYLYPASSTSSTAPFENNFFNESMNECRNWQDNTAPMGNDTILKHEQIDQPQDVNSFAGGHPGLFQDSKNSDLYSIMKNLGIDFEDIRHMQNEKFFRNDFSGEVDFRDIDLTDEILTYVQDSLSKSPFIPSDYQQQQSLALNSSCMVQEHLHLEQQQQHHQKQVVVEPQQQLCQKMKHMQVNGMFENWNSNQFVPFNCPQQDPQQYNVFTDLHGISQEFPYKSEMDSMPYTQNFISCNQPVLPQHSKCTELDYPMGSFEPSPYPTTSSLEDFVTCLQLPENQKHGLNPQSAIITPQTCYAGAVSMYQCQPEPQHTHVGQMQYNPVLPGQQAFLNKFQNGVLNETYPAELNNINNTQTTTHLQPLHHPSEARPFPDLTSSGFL

The nature of test [12]: qHTS assay for small molecule activators of the heat shock response signaling pathway (AID 743210; active = well fitted activation curve with a large enough effect in the signal ratio in the repeat runs, with a control signal flat, not every such curve was filed as active; the % refers to the signal ratio; also: series mostly up to about 63 µM). Put shortly:
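Compound exposure lasted 5 h at 37 C in HeLa cells carrying a heat-shock-element-driven beta-lactamase reporter. Read-out: fluorescence intensity after 2.5 h room-temperature loading with LiveBLAzer B/G FRET substrate.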

Test [13] addresses Vitamin D3 receptor (Homo sapiens) (UniProt P11473). The experiment in a line: qHTS assay to identify small molecule agonists of the vitamin D receptor (VDR) signaling pathway (AID 743222; calls by dose curve). The method, boiled down:
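Following 4 h attachment at 37C, VDR-bla cells (2,000 per well) received DMSO-dissolved compounds or controls. After 16 h incubation, LiveBLAzer B/G FRET substrate was added and fluorescence read 2 h later at room temperature.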

Test [14] shares this target. The experiment in a line: qHTS assay to identify small molecule antagonists of the vitamin D receptor (VDR) signaling pathway (AID 743223; active = well fitted inhibition curve with a large enough effect in the signal ratio in the repeat runs, not every such curve was filed as active; the % refers to the signal ratio). Put shortly: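 Antagonist mode: compound added to VDR-bla cells alongside agonist 1alpha,25-dihydroxyvitamin D3 (3 nM final), incubation 16 h at 37C. Read-out is LiveBLAzer FRET fluorescence, 2 h at room temperature.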
Test [15] has as its target Peroxisome proliferator-activated receptor gamma (Homo sapiens) (UniProt P37231). Nature of the test: qHTS assay to identify small molecule agonists of the peroxisome proliferator-activated receptor gamma (PPARg) signaling pathway (AID 743094; active = well fitted activation curve with a large enough effect in the signal ratio in the repeat runs, not every such curve was filed as active; the % refers to the signal ratio). The method, boiled down: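 Cell-based bla reporter, HEK293H background, PPARg-driven UAS. Pre-incubation 5 h, 37C, 5% CO2. Compound 17 h, 37C. Substrate 1 h RT; fluorescence.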

The target is the same in test [16]. Nature of the test: qHTS assay to identify small molecule antagonists of the peroxisome proliferator-activated receptor gamma (PPARg) signaling pathway (AID 743191; calls by dose curve; also: nearly all actives have a fitted effect of over 30% in size; also: potency is read from the fitted curve at half-maximal effect). Put shortly: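 Beta-lactamase reporter under UAS control in HEK293H PPARg-bla cells; compound treatment 17 h at 37C. Read-out: fluorescence intensity after 1 h room-temperature incubation with LiveBLAzer B/G FRET substrate.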

For test [17], the target named is Peroxisome proliferator-activated receptor delta (Homo sapiens) (UniProt Q03181). Nature of the test: qHTS assay to identify small molecule agonists of the peroxisome proliferator-activated receptor delta (PPARd) signaling pathway (AID 743212; calls by dose curve). The method, boiled down:
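Beta-lactamase reporter readout: a ratiometric FRET signal from the LiveBLAzer substrate after 2 h at room temperature. Compound exposure at 37 °C in PPARδ-bla HEK293H cells driven by an upstream activator sequence.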

Test [18] has the same target. The experiment in a line: qHTS assay to identify small molecule antagonists of the peroxisome proliferator-activated receptor delta (PPARd) signaling pathway (AID 743215; active = well fitted inhibition curve with a large enough effect in the signal ratio in the repeat runs, not every such curve was filed as active; the % refers to the signal ratio;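 also: cells stimulated with agonist L165041 at 300 nM final during compound exposure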; also: potency is read from the fitted curve at half-maximal effect). The method, boiled down:
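Fluorescence from cleaved LiveBLAzer B/G FRET substrate (2 h, room temperature) reports PPARd-driven beta-lactamase in HEK293H UAS-bla cells. Cells had been treated 17 h at 37 C with compound plus 300 nM final L165041.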

Test [19] deals with Bile acid receptor (Homo sapiens) (UniProt Q96RI1). Nature of the test: qHTS assay to identify small molecule antagonists of the farnesoid-X-receptor (FXR) signaling pathway (AID 743217; active = well fitted inhibition curve with a large enough effect in the signal ratio in the repeat runs, not every such curve was filed as active; the % refers to the signal ratio; also: potency is read from the fitted curve at half-maximal effect). The method, boiled down: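 FRET fluorescence after 2 h room-temperature LiveBLAzer loading gives the readout. Prior step: FXR-bla HEK 293T cells, seeded and incubated 5 h, received test compounds plus 50 uM final CDCA for 16 h at 37 °C.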
Bile acid receptor (Homo sapiens), sequence (Q96RI1 whole entry, looked up): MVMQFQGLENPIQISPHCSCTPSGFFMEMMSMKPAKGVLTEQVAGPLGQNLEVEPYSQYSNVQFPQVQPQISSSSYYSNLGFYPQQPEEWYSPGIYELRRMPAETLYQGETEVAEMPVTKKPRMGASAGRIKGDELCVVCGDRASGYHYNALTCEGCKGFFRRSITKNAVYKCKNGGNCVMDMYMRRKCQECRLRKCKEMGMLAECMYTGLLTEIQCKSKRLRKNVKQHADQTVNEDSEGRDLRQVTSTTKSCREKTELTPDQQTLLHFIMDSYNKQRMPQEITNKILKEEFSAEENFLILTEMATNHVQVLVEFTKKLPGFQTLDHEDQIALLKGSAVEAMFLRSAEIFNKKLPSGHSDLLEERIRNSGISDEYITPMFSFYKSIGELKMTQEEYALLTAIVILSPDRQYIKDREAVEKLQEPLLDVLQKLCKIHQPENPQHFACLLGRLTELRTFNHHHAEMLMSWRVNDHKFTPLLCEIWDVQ

For test [20] the target is unchanged. Nature of the test: qHTS assay to identify small molecule agonists of the farnesoid-X-receptor (FXR) signaling pathway (AID 743220; active = well fitted activation curve with a large enough effect in the signal ratio in the repeat runs, not every such curve was filed as active; the % refers to the signal ratio). The method, boiled down: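 FXR-UAS-bla HEK 293T cells carrying a UAS-driven beta-lactamase reporter were plated for 5 h at 37C/5% CO2, then exposed to DMSO-dissolved Tox21 10K compounds for 16 h at 37C. A LiveBLAzer B/G FRET substrate was loaded for 2 h at room temperature before fluorescence reading.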

Values joined by “and” are separate entries in the source; they are usually repeats but may differ in a detail not shown here. Equal values may be shown once. Records with an inconclusive call do not appear. Some compounds were tested as several samples or in several runs, with calls that do not always agree. Active and inactive are the calls of the source. Unless noted, calls follow the shape of the dose curve; as a rule, active = well fitted curve in the direction sought with a large enough effect in the repeat runs; inconclusive = weak or mixed curves; inactive = no such curve, though single readings can be large; an effect the other way counts as inactive or inconclusive.

Peroxisome proliferator-activated receptor gamma (Homo sapiens), sequence (P37231 whole entry, looked up): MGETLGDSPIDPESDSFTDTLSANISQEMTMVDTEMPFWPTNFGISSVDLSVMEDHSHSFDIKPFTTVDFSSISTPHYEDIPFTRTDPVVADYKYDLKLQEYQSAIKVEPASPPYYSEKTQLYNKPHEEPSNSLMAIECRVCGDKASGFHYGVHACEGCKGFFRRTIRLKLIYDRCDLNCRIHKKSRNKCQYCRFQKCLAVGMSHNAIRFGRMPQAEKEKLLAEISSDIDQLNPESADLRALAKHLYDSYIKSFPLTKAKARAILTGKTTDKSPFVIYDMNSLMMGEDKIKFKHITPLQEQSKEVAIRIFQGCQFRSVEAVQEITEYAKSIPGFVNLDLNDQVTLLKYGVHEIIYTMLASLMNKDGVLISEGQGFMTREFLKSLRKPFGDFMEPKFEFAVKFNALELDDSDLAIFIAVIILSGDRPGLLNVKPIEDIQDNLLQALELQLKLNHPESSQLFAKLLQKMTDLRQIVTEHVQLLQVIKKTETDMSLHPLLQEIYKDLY
Peroxisome proliferator-activated receptor delta (Homo sapiens), sequence (Q03181 whole entry, looked up): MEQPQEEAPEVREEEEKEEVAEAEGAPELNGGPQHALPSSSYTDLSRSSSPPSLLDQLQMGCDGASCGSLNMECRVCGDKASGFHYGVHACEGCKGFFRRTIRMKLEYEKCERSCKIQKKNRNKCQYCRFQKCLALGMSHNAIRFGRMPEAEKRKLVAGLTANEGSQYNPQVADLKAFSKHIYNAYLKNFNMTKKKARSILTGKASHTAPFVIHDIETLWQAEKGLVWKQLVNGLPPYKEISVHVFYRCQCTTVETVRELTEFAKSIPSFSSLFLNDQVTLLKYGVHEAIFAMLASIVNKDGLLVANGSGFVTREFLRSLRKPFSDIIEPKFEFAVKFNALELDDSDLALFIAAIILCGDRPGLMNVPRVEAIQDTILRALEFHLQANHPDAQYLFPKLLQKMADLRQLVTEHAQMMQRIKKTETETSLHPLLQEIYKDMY
Vitamin D3 receptor (Homo sapiens), sequence (P11473 whole entry, looked up): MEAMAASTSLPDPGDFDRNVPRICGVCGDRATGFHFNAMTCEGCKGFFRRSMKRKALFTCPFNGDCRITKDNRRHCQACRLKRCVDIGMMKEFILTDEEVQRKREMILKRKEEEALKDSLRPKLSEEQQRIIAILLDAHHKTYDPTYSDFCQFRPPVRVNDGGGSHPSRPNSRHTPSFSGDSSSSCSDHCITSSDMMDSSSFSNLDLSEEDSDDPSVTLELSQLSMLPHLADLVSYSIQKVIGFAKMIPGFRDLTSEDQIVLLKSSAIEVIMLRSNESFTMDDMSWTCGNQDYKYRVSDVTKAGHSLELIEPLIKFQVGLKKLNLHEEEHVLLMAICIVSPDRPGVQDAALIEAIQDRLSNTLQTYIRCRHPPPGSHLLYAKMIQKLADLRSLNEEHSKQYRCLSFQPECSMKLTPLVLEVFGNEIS

Take `O=C1NS(=O)(=O)c2ccccc21`: the Potency result in [1], in [2], in [3], in test [4], in test [5] and in test [6] was “inactive” throughout. Moreover, the Potency entry in test [7], in test [8], in test [9] and in [10] was “inactive” in each case.
Take `CN[C@H]1CC[C@@H](c2ccc(Cl)c(Cl)c2)c2ccccc21`: the Potency result in test [11] and in test [2] was “inactive” each time. For the same molecule, the Potency is 18.8 µM (active) in [5]; 21.1 µM (active) in [7]; 23.7 µM (active) in [8]; 23.7 µM (active) in [9]; 26.6 µM (active) in test [10].
As for `CC(C)c1c(C(=O)Nc2ccccc2)c(-c2ccccc2)c(-c2ccc(F)cc2)n1CC[C@@H](O)C[C@@H](O)CC(=O)O`, the Potency result in [1], in test [2], in test [3], in test [5], in test [6] and in [7] was “inactive” each time. The Potency entry in test [8], in test [9], in [10], in test [13] and in test [14] was “inactive” throughout. Moreover, in [4], the Potency was 13.2 µM (active). Further, the molecule was classed as inactive in test [12].
Turning to `CN1[C@@H]2CC(OC(=O)[C@H](CO)c3ccccc3)C[C@H]1[C@@H]1O[C@@H]12` (some centres not stated), the Potency result in [1], in test [2], in test [15], in test [16], in [3] and in test [4] was “inactive” throughout. The Potency entry in [5], in test [6], in [7], in [17], in test [8] and in [18] was “inactive” in each case. In addition, the Potency entry in test [9], in test [10], in [13] and in test [14] was “inactive” in each case.
Regarding `Nc1ccc([N+](=O)[O-])cc1O`, the Potency in test [1] was 24.3 µM (active); in test [11], 13.7 µM (active); in [2] it was 38.6 µM (active). The Potency entry in test [5], in [6] and in test [7] was “inactive” each time. For the same molecule, the molecule was classed as inactive in test [12].
On to `Cc1ccc(S(=O)(=O)O)cc1`, for which the Potency result in test [1], in test [2], in [3], in [4], in [5] and in test [6] was “inactive” each time. For the same molecule, the Potency entry in [7], in [8], in test [9] and in test [10] was “inactive” in each case.
For `CN1CCc2cccc3c2[C@H]1Cc1ccc(O)c(O)c1-3`, the Potency in test [1] was 29.8 µM (active) and 24.6 µM (active) and 20.4 µM (active); in test [2], “inactive and 61.8 µM (active)”; in test [16] it was 6.49 µM (active); in test [3], 44.1 µM (active) and 3.65 µM (active); in test [5], 49.1 µM (active) and 5.74 µM (active); in test [7] it was 49.5 µM (active) and 10.3 µM (active) and 21.1 µM (active). In addition, the Potency is 49.5 µM (active) and 18.3 µM (active) in [8]; 55.5 µM (active) and 10.3 µM (active) in [18]; 39.3 µM (active) and 18.3 µM (active) in test [19]; 44.1 µM (active) and inactive in [10]. Further, the Potency result in test [15], in test [6], in test [17], in test [13] and in test [14] was “inactive” each time. In addition, in [20], the molecule was called inactive.
Consider `NC(=O)n1c(O)c(C(=O)c2cccs2)c2cc(Cl)ccc21`, for which the Potency entry in test [1], in test [2], in [7], in test [9] and in test [10] was “inactive” each time. In addition, the Potency in [11] is 23.7 µM (active). For the same molecule, the outcome in [12] and in [20] was inactive.

(Values after PubChem BioAssay (Tox21).)
